Bioassay records from PubChem BioAssay.
The list is not random: actives were taken first. Their share in the collection is about 19%.
HT1080 IDH1KD tx = qHTS for induction of synthetic lethality in tumor cells producing 2HG: qHTS for the HT-1080-IDH1KD cell line; HT-1080 IDH1 knockdown viability, ATP luminescence, 48 h; Potency, µM (doses to about 46.1 µM), hits mostly cytotoxic; hit rate 2% among 360,000; AID 686971, 2013
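After a 2 h attachment period, IDH1KD HT-1080 cells took pin-transferred compound for 48 h at 37 °C; ATP-based luminescence after 10 min room-temperature reagent incubation reported viability.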
DT40 TDP1 CPT = qHTS for Inhibitors of human tyrosyl-DNA phosphodiesterase 1 (TDP1): qHTS in cells in presence of CPT; AID 686979, 2013; chicken DT40 Tdp1-/-;hTDP1 cells + 20 nM CPT, ATP luminescence, 48 h; Potency, µM (highest dose often 46.2 µM), usual class: inhibitors; hit rate 12% among 420,000; also: nearly all actives have a fitted effect of over 55% in size
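Chicken DT40 Tdp1-/- cells complemented with human TDP1, 400 cells/well, exposed to compounds plus 20 nM camptothecin for at least 48 h at 37 C; viability read as ATP content by CellTiter-Glo luminescence.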
IL-1B inflam inh = qHTS for Inhibitors of Inflammasome Signaling: IL-1-beta AlphaLISA Primary Screen | THP-1 LPS/ATP IL-1B secretion, AlphaLISA, 16 h; hits give low values | hit rate 4.7% among 360,000 | activity change, % at 57.5 µM; in the data active = activity change below about -50%; inconclusive = mostly about -30% to -49%
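THP-1 cells pretreated 1 hr with compounds (up to 57.5 uM final), then stimulated with LPS (250 ng/mL final) plus ATP (1.25 mM final); secreted IL-1B measured by AlphaLISA after 16 hr, decreased signal indicating inhibition.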
HT1080NT lethal = qHTS for induction of synthetic lethality in tumor cells producing 2HG: qHTS for the HT-1080-NT fibrosarcoma cell line; HT-1080-NT fibrosarcoma viability, CellTiter-Glo ATP luminescence, 48 h; Potency, µM (titrated, usually from 46.1 µM), actives largely listed as cytotoxic; hit rate 1.6% among 360,000; AID 686970, 2013;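 also: NT is the 2HG producing partner of a matched IDH1 knockdown line; nearly all actives have a fitted effect of over 55% in size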
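A 48-hour cytotoxicity screen used HT-1080-NT cells plated 2 hours before compound delivery. ATP-based CellTiter-Glo luminescence measured viability, normalized to DMSO and no-cell controls.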
TDP1 cell noCPT = qHTS for Inhibitors of human tyrosyl-DNA phosphodiesterase 1 (TDP1): qHTS in cells in absence of CPT | Potency, µM (top dose mostly 46.2 µM), most hits filed as inhibitors | DT40 Tdp1-/- hTDP1 cells, no CPT, ATP luminescence, 48 h | hit rate 15% among 420,000 | AID 686978, 2013; also: nearly all actives have a fitted effect of over 55% in size
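Cells were dispensed at 400 per well, compounds added by pin tool, plates incubated ≥48 hr at 37 °C, then CellTiter-Glo added for 30 min at room temperature before luminescence reading. Line: DT40 Tdp1-/- complemented with hTDP1; camptothecin omitted.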
ELG1 DNA repair = qHTS screen for small molecules that inhibit ELG1-dependent DNA repair in human embryonic kidney (HEK293T) cells expressing luciferase-tagged ELG1; HEK293T ELG1-luciferase reporter, luminescence, 16 h; DNA damage induced by 5-fluorouridine; Potency, µM (titrated, usually from 46.1 µM), hits mostly inhibitors; hit rate 2.3% among 330,000; AID 504467, 2011; also: nearly all actives have a fitted effect of over 55% in size
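Reporter activity after DNA damage by 5-fluorouridine is monitored. Compound-treated cells incubate 16 hr at 37 °C, then ONE-Glo is added for 30 min before luminescence reading.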
A number is an active result; [ ] = another dose, or the depositor's remark. Unless noted, calls follow the shape of the dose curve; as a rule, active = well fitted curve in the direction sought with a large enough effect; inconclusive = small, poorly fitted or top-dose-only effect, or another doubt; inactive = no such curve, though single readings can be large; an effect the other way counts as inactive or inconclusive.

For Cc1ccc(S(=O)(=O)N(C)c2ccc(OCC(=O)N3CCCCC3)cc2)cc1 the results were HT1080 IDH1KD tx inactive, DT40 TDP1 CPT inconclusive, IL-1B inflam inh inactive, HT1080NT lethal inactive, TDP1 cell noCPT inconclusive and ELG1 DNA repair inactive.
Screening Cc1ccc(/C=C/c2ccc(=O)n(Cc3ccccc3Cl)n2)cc1 returned HT1080 IDH1KD tx inactive[9.24 µM], DT40 TDP1 CPT 16.4µM, IL-1B inflam inh inconclusive, HT1080NT lethal inconclusive, TDP1 cell noCPT 25.9µM and ELG1 DNA repair inconclusive.
`Cc1noc(C)c1CSc1nc2ccccc2c(=O)n1-c1ccc(Cl)cc1` gave HT1080 IDH1KD tx 7.1µM, DT40 TDP1 CPT 18µM, IL-1B inflam inh inactive, HT1080NT lethal 10µM, TDP1 cell noCPT 15µM and ELG1 DNA repair inconclusive.
For Cc1ccccc1Nc1c(C)c(C)nc2ncnn12 the results were HT1080 IDH1KD tx inactive, DT40 TDP1 CPT 16.4µM, IL-1B inflam inh inactive, HT1080NT lethal inactive, TDP1 cell noCPT 20.6µM and ELG1 DNA repair inconclusive.
For CC(C)c1nnc(NC(=O)CCC(=O)NC2CC2)s1 the results were HT1080 IDH1KD tx inactive, DT40 TDP1 CPT inactive, IL-1B inflam inh inactive, HT1080NT lethal inactive, TDP1 cell noCPT inactive and ELG1 DNA repair inconclusive.
`Cc1cccc(C2c3[nH]c4ccccc4c3CCN2C(=O)Cc2n[nH]c(C)n2)n1` (stereo not given) gave HT1080 IDH1KD tx inactive, DT40 TDP1 CPT inactive, IL-1B inflam inh inactive, HT1080NT lethal inactive, TDP1 cell noCPT inactive and ELG1 DNA repair inactive.
For Cc1[nH]c2ccc(F)cc2c1CCN(Cc1cccnc1)C(=S)Nc1ccc(F)cc1 the results were HT1080 IDH1KD tx inactive, DT40 TDP1 CPT inactive, IL-1B inflam inh inactive, HT1080NT lethal inactive, TDP1 cell noCPT inactive and ELG1 DNA repair inconclusive.
`COc1cccc(CN2CCC(N(CCc3ccccc3)Cc3ccccc3)CC2)c1OC` gave HT1080 IDH1KD tx inconclusive, DT40 TDP1 CPT inconclusive, IL-1B inflam inh -62, HT1080NT lethal inconclusive, TDP1 cell noCPT 29µM and ELG1 DNA repair inconclusive.
For COc1ccc(OC)c(C(=O)Cn2c3[n+](c4ccc(C(F)(F)F)cc42)CCCCC3)c1 the results were HT1080 IDH1KD tx inactive, DT40 TDP1 CPT 5.2µM, IL-1B inflam inh inactive, HT1080NT lethal inactive, TDP1 cell noCPT 5.8µM and ELG1 DNA repair inconclusive.
Cc1ccccc1-c1nc(NCCN2CCOCC2)c2ccccc2n1 was read as DT40 TDP1 CPT inactive and TDP1 cell noCPT inactive.
For O=C(COC(=O)Cn1nnc(-c2ccccc2)n1)Nc1cc(F)ccc1F the results were HT1080 IDH1KD tx inactive, DT40 TDP1 CPT inactive, IL-1B inflam inh inactive, HT1080NT lethal inactive, TDP1 cell noCPT inactive and ELG1 DNA repair inconclusive.
For CC1(C(=O)NS(=O)(=O)c2ccc(F)cc2F)CCN1C(=O)c1ccc(C2CCCCC2)cc1 (stereo not given) the results were HT1080 IDH1KD tx inconclusive, DT40 TDP1 CPT inactive, IL-1B inflam inh inactive, HT1080NT lethal inactive and TDP1 cell noCPT inactive.
For C[C@@H]1CN([C@H](C)CO)C(=O)CCCn2nncc2CO[C@H]1CN(C)Cc1ccc2cccnc2c1 the results were HT1080 IDH1KD tx inactive, DT40 TDP1 CPT inactive, IL-1B inflam inh inactive, HT1080NT lethal inactive and TDP1 cell noCPT inactive.
`COCc1nnc(NC(=O)c2ccc(S(=O)(=O)N(CC(C)C)CC(C)C)cc2)o1` gave HT1080 IDH1KD tx inconclusive, DT40 TDP1 CPT inconclusive, IL-1B inflam inh inactive, HT1080NT lethal inconclusive, TDP1 cell noCPT inconclusive and ELG1 DNA repair inconclusive.
For CCOC(=O)N1CCC(n2c(SCC(=O)N3CCCC3)nc3ccccc3c2=O)CC1 the results were HT1080 IDH1KD tx inactive, DT40 TDP1 CPT 23.1µM, IL-1B inflam inh inactive, HT1080NT lethal inactive, TDP1 cell noCPT 18.4µM and ELG1 DNA repair inactive.
CCN(CCCNC(=O)c1cc2c(=O)n(C)c3ccccc3c2s1)Cc1ccccc1 was read as DT40 TDP1 CPT 15µM and TDP1 cell noCPT 21µM.
